Results reported in PubChem BioAssay (NCATS).
Inconclusive results are not listed. Active and inactive are the calls of the source. Unless noted, calls follow the shape of the dose curve; as a rule, active = well fitted curve in the direction sought with a large enough effect; inconclusive = small, poorly fitted or top-dose-only effect, or another doubt; inactive = no such curve, though single readings can be large; an effect the other way counts as inactive or inconclusive.

Tests used:
[1] = target: Lysosomal acid glucosylceramidase (Homo sapiens) (UniProt P04062); assay: Glucocerebrosidase-p2 (AID 348; in the data active = potency below about 10 µM; also: potency is read from the fitted curve at half-maximal effect); details: purified GBA, blue fluorogenic substrate, 40 min
Chain of Lysosomal acid glucosylceramidase (Homo sapiens) (P04062 whole entry, looked up): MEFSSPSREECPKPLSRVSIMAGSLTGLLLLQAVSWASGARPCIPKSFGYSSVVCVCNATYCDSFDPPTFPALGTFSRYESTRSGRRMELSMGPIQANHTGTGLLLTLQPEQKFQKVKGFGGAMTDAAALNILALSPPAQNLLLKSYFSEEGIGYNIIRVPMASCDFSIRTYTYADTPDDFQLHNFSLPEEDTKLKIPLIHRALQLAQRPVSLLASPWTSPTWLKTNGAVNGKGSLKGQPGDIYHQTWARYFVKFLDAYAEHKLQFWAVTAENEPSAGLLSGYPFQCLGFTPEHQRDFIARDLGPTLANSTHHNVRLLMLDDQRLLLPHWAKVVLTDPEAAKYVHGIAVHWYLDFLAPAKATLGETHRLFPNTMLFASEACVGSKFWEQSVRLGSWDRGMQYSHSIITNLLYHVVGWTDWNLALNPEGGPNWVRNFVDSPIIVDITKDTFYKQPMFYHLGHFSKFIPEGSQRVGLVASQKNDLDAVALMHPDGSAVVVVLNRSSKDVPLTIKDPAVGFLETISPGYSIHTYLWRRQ
Summary of the method: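 Normal human glucocerebrosidase (0.2 nM) with blue fluorogenic substrate (80 uM final) in citrate/phosphate pH 5.9 with 10mM sodium taurocholate, 0.01% tween-20; 40 min RT, NaOH/glycine stop; fluorescence Ex 365/Em 440; AC50 from a titration from 0.6 nM upwards.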

[2] = AP1 Signaling Pathway (AID 357; active = well fitted curve in either direction with a large enough effect, not every such curve was filed as active;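 also: ME-180 reporter cells stimulated with EGF at its EC50 level; % is scaled to controls: 0 for no effect and ±100 for the full control effect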); details: ME-180 AP-1-bla reporter, EGF-induced, beta-lactamase ratio, 5 h; at 7.69 µM (top of the series) unless noted
Summary of the method: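 Modulation of EGF-driven AP-1 transcription was assessed with a beta-lactamase reporter in ME-180 cells. Compound and EC50 EGF were co-incubated 5 hours at 37 °C before 2.5-hour CCF4 loading at room temperature and dual-emission reading.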

[3] = target: Cytochrome P450 1A2 (Homo sapiens) (UniProt P05177); assay: p450-cyp1a2 (AID 410; calls by dose curve; also: potency is read from the fitted curve at half-maximal effect;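 as to activity change, negative = inhibition: -100% = full effect of reference inhibitor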); details: recombinant CYP1A2, luciferin-ME demethylation, luminescence; series mostly up to 57 µM
Chain of Cytochrome P450 1A2 (Homo sapiens) (P05177 whole entry, looked up): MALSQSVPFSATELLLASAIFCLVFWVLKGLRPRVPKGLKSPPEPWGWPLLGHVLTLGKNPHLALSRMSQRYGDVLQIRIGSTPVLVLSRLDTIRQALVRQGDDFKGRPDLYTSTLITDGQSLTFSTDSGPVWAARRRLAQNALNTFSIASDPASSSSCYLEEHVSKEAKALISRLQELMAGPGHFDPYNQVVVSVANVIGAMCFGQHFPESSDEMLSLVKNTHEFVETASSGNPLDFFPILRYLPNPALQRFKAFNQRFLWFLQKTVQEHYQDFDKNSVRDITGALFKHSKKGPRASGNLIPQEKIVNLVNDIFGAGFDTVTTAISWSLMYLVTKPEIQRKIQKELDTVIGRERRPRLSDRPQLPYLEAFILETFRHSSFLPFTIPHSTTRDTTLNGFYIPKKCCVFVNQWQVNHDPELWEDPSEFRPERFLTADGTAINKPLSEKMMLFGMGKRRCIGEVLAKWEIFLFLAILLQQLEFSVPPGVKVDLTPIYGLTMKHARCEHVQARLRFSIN
Summary of the method: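 Luminescent demethylation readout: Luciferin-ME (100uM, equal to Km) turned over by 20nM CYP1A2 for 60 min at room temperature after NADPH regeneration addition, following 10 min compound preincubation. Normalization used 57 uM furafylline as full inhibition.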

[4] = NFAT Signaling Pathway (AID 444; active = well fitted curve in either direction with a large enough effect, not every such curve was filed as active;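 also: carbachol stimulus at about its EC50 of 1 µM final; % is scaled to controls: 0 for no effect and ±100 for the full control effect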); details: Jurkat NFAT-bla M1, carbachol, beta-lactamase ratio, 5 h; at 7.69 µM (top of the series) unless noted
Summary of the method: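 Read-out: CCF4 FRET ratio (460 nm/530 nm) after 1 h RT dye loading, used for %activity and AC50 from titration series. Cells: Jurkat NFAT-β-lactamase/M1 line, treated with compound plus 1 uM carbachol for 5 h, 37 °C.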

[5] = target: Glucocorticoid receptor (Homo sapiens) (UniProt P04150); assay: GR-GFP Redistribution (AID 450;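 active = compounds whose dose series gives a full or clear partial fitted curve of increased nuclear translocation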; also: potency is read from the fitted curve at half-maximal effect); details: U2OS GR-GFP nuclear translocation, laser cytometry, 2 h
Chain of Glucocorticoid receptor (Homo sapiens) (P04150 whole entry, looked up, the tested form may be a part): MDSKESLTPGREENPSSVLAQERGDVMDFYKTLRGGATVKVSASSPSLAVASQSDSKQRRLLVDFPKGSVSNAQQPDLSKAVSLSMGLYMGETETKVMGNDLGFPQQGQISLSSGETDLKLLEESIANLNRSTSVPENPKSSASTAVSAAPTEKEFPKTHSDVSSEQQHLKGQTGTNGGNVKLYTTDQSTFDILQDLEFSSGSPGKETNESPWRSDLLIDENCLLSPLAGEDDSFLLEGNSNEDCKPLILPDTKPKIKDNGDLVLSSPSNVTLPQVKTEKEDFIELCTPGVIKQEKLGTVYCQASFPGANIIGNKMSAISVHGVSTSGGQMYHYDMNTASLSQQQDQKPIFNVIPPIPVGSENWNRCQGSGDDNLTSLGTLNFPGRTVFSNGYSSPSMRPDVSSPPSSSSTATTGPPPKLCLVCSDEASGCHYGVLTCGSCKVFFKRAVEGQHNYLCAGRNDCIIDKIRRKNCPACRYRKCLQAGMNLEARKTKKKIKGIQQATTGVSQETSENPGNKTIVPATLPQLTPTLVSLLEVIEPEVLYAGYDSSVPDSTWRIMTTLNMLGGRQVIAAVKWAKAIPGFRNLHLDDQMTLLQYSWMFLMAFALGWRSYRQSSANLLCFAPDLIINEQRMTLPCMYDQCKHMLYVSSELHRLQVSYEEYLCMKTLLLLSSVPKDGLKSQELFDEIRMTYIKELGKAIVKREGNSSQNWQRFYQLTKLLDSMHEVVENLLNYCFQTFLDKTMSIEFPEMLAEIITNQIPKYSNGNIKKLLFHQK

[6] = target: Glucocorticoid receptor (Homo sapiens) (UniProt P04150); assay: GR-EFC Redistribution (AID 451; calls by dose curve; also: potency is read from the fitted curve at half-maximal effect); details: CHO-K1 GR-EFC translocation, beta-gal luminescence, 2 h
Summary of the method: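 Translocation of GR-ED fusion to nuclear EA restores b-gal, read by luminescence after 1 h room-temperature detection. Engineered CHO-K1 biosensor cells, 1,000/well, exposed 2 h at 37 C to titrations up to 46 uM final.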

[7] = target: Mitogen-activated protein kinase 10 (Mus musculus) (UniProt Q61831); assay: JNK3 AlphaScreen Assay (AID 530; active = well fitted curve in either direction with a large enough effect, not every such curve was filed as active;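 also: kinase came from lysate of stimulated human HepG2 cells; signal reports phosphorylation of biotinylated GST-cJun 1-79 at Ser73 with 10 µM ATP; % is scaled to controls: 0 for no effect and ±100 for the full control effect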); details: JNK3 lysate, c-Jun phosphorylation; series mostly up to 57.1 µM
Summary of the method: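 qHTS titrations with 15 min compound pre-incubation before adding ATP (10 uM final). Read-out: AlphaScreen of Ser73-phosphorylated biotin-GST-cJun using HepG2 lysate JNK3 activated by IL-1β and TNFα.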

[8] = target: 3',5'-cyclic-AMP phosphodiesterase 4B (Homo sapiens) (UniProt Q07343); assay: qHTS Assay for Inhibitors of PDE-IV (AID 607; active = well fitted activation curve with a large enough effect in the main read-out, with a control signal flat, not every such curve was filed as active; also: % of control where 0% means no effect); details: HEK293 ACTOne CNG channel cells, membrane potential fluorescence; series mostly up to 22.9 µM
Chain of 3',5'-cyclic-AMP phosphodiesterase 4B (Homo sapiens) (Q07343 whole entry, looked up): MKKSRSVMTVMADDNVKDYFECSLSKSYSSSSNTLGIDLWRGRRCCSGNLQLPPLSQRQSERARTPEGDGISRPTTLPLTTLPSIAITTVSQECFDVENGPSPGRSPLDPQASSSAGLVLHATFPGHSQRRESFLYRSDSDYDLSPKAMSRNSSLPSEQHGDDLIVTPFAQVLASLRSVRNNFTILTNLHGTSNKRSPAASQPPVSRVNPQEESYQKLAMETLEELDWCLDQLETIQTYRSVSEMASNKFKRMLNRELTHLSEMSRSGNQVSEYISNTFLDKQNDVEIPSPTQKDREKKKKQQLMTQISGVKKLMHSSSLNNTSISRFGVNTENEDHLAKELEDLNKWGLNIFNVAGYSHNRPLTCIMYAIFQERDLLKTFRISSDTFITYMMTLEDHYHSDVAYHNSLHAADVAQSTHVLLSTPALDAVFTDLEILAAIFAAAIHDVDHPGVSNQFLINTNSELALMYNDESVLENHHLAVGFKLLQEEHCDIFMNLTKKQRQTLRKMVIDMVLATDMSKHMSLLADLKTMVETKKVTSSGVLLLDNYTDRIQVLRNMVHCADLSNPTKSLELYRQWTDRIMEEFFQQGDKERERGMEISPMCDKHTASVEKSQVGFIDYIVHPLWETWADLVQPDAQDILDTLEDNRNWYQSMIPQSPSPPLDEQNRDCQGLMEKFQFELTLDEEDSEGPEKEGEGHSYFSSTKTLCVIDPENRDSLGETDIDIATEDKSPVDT
Summary of the method: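 HEK293 ACTOne cells with CNG channel (1000/well), endogenous PDE4; membrane potential dye, compounds up to 22.9 uM final. Fluorescence Ex 535/Em 590; RO 20-1724 (100 uM final) as reference.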

[9] = target: Cytochrome P450 3A4 (Homo sapiens) (UniProt P08684); assay: qHTS Assay for Inhibitors and Substrates of Cytochrome P450 3A4 (AID 884); details: recombinant CYP3A4, Luciferin-PPXE luminescence; series mostly up to 57.1 µM; also: potency is read from the fitted curve at half-maximal effect; nearly all actives have a fitted effect of over 50% in size
Chain of Cytochrome P450 3A4 (Homo sapiens) (P08684 whole entry, looked up): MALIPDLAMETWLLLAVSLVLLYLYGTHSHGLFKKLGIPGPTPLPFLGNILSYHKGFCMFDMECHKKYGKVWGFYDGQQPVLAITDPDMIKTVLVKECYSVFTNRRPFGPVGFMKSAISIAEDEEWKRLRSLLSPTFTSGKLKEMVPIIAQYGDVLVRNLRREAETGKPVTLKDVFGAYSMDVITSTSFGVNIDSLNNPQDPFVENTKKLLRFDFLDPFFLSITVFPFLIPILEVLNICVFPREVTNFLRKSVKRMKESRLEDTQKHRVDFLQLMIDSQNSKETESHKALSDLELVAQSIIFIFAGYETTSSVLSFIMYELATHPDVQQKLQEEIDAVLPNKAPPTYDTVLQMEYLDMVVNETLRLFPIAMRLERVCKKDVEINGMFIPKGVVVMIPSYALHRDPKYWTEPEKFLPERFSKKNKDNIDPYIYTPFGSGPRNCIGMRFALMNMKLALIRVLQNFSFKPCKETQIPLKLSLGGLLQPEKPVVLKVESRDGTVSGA
Summary of the method: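 Luminescent readout of luciferin produced by CYP3A4 (20 nM) dealkylation of Luciferin-PPXE, 25 uM (its KM). NADPH-driven reaction ran 60 min at RT after 10 min compound preincubation; data scaled to 57 uM ketoconazole as 100% inhibition.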

[10] = target: Cytochrome P450 3A4 (Homo sapiens) (UniProt P08684); assay: qHTS Assay for Activators of Cytochrome P450 3A4 (AID 885); details: recombinant CYP3A4, Luciferin-PPXE luminescence, 60 min; series mostly up to 57.1 µM; also: nearly all actives have a fitted effect of over 65% in size
Summary of the method: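 Human CYP3A4 dealkylates Luciferin-PPXE to luciferin, which luciferase detection converts to light. Substrate was at its KM (25uM), buffer 200mM KPO4, reaction 60 min at RT.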

[11] = qHTS Assay for Identification of Small Molecule Agonists for Hypoxia Response Element Signaling Pathway (AID 914; active = well fitted activation curve with a large enough effect in the signal ratio, with a control signal flat, not every such curve was filed as active; the % refers to the signal ratio; also: potency is read from the fitted curve at half-maximal effect; as to activation: % of control where 0% means no effect); details: ME-180 HRE-bla reporter, beta-lactamase ratio, CoCl2, 17 h; activation: stronger effect = higher value
Summary of the method: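 A beta-lactamase reporter under hypoxia response element control in ME-180 cells served as the system. Compound titrations plus EC50 CoCl2 ran 17 h at 37 degrees Celsius; AC50 values were fitted from %Activity.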

[12] = qHTS Assay for Lipid Storage Modulators (AID 1519; calls by dose curve); details: Drosophila S3 cells, BODIPY lipid droplet/cell ratio, laser cytometry, cells loaded with oleic acid; for activity change, negative = inhibition: at 57.5 µM (top of the series)
Summary of the method: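 Cells seeded at 5,000 per well were treated with compounds over a concentration series and loaded with oleic acid (400 uM, as added). Lipid droplet fluorescence (488 nm excitation, 500-530 nm channel) was read by laser-scanning cytometry and normalized to 20 uM Triacsin C.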

[13] = target: Dual specificity protein kinase CLK4 (Homo sapiens) (UniProt Q9HAZ1); assay: qHTS Assay for Inhibitors of CDC-like Kinase 4 (Kinase-Glo Assay) (AID 1770); details: recombinant Clk4, Kinase-Glo ATP depletion luminescence; series mostly up to 66.7 µM; also: nearly all actives have a fitted effect of over 65% in size; also: potency is read from the fitted curve at half-maximal effect
Chain of Dual specificity protein kinase CLK4 (Homo sapiens) (Q9HAZ1 whole entry, looked up): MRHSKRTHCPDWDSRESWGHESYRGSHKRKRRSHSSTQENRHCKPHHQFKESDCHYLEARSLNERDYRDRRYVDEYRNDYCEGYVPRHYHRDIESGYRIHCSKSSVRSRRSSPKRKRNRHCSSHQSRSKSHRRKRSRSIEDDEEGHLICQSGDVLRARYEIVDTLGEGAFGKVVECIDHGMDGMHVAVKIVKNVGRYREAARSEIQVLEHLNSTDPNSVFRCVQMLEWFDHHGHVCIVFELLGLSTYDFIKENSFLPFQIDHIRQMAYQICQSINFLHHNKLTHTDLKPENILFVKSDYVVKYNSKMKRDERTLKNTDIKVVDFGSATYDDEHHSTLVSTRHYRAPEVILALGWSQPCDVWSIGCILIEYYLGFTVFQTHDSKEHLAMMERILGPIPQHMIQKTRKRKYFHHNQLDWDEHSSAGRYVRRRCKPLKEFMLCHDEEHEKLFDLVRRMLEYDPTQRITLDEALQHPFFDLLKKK
Summary of the method: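 25 nM Clk4 with 100 uM RS repeat peptide and 1 uM ATP (final) in Tris pH7.5, 10 mM MgCl2, 4.5 h at room temperature. Remaining ATP measured by Kinase-Glo luciferase luminescence.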

[14] = target: Dual specificity protein kinase CLK4 (Homo sapiens) (UniProt Q9HAZ1); assay: qHTS Assay for Inhibitors of CDC-like Kinase 4 (ADP-Glo Assay) (AID 1771); details: recombinant CLK4, ADP-Glo luminescence; series mostly up to 80 µM; also: nearly all actives have a fitted effect of over 70% in size; also: potency is read from the fitted curve at half-maximal effect
Summary of the method: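 ADP production was read by ADP-Glo luminescence after residual ATP depletion, following 1 h room-temperature reaction of 25 nM Clk4, 1 uM ATP and 100 uM RS peptide with MgCl2, EGTA, DTT and Triton X-100.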

[15] = target: Dual specificity protein kinase CLK4 (Homo sapiens) (UniProt Q9HAZ1); assay: qHTS Assay for Inhibitors of CDC-like Kinase 4 (ADP-FP Assay) (AID 1795); details: Transcreener ADP fluorescence polarization; series mostly up to 50 µM; also: nearly all actives have a fitted effect of over 60% in size; also: potency is read from the fitted curve at half-maximal effect
Summary of the method: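 Recombinant Clk4 (6.25 nM) phosphorylated 100 uM RS repeat peptide with 1 uM ATP in 25 mM Tris pH 7.5, 10 mM MgCl2, 0.5 mM EGTA, 2.5 mM DTT, 0.01% Triton X-100 for 1 h. ADP was detected by Transcreener ADP2 competitive fluorescence polarization after 30 min at room temperature.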

[16] = target: Ubiquitin carboxyl-terminal hydrolase 1 (Homo sapiens) (UniProt O94782); assay: Inhibitors of USP1/UAF1: Pilot qHTS (AID 504865); details: purified USP1/UAF1, Ub-rhodamine cleavage fluorescence; series mostly up to 54.9 µM;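 also: rhodamine fluorescence freed from ubiquitin-rhodamine substrate followed over time; top concentration of the series differs between compounds; % is scaled to controls: 0 for no effect and ±100 for the full control effect; nearly all actives have a fitted effect of over 35% in size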
Chain of Ubiquitin carboxyl-terminal hydrolase 1 (Homo sapiens) (O94782 whole entry, looked up): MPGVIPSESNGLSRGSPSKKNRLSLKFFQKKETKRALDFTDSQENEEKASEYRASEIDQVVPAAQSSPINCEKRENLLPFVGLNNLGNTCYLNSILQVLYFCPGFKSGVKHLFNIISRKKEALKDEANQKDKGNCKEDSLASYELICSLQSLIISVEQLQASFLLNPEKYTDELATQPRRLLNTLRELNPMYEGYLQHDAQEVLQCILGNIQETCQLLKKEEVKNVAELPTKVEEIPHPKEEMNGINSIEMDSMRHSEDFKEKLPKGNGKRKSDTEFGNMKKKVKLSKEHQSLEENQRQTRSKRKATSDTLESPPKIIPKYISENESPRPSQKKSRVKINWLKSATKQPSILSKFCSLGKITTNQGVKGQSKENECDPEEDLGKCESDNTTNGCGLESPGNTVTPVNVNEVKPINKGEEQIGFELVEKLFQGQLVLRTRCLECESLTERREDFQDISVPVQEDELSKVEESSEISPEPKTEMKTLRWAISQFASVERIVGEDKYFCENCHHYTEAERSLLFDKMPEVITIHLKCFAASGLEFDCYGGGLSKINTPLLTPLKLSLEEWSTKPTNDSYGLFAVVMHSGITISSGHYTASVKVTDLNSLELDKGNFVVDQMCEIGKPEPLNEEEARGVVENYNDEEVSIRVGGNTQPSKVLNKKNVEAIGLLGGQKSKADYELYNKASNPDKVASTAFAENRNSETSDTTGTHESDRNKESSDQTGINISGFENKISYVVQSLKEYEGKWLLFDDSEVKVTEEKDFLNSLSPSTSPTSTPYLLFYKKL
Summary of the method: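 USP1/UAF1 complex at 1 nM preincubated 15 min at room temperature with compound, then Ub-Rho substrate added at 150 nM final. Fluorescence (480/540 nm) read kinetically in 50 mM HEPES pH 7.8, 0.5 mM EDTA, 1 mM TCEP, 0.1 mg/ml BSA, 0.01% Tween-20.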

[17] = Primary qHTS for small molecule stabilizers of the endoplasmic reticulum resident proteome: Secreted ER Calcium Modulated Protein (SERCaMP) assay (AID 1508630); details: SH-SY5Y GLuc-SERCaMP (Gaussia luciferase released on ER calcium loss) secretion, thapsigargin, luminescence; series mostly up to 38.4 µM; also: % is scaled to controls: 0 for no effect and ±100 for the full control effect
Summary of the method: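 The SH-SY5Y reporter protocol was run at 3 concentrations up to 38.3 uM (primary) or 11 concentrations (follow-up): 16 h compound, 100 nM thapsigargin for 4 h, then extracellular luciferase luminescence.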

[18] = Stat Signaling Pathway (AID 446; active = well fitted curve in either direction with a large enough effect, not every such curve was filed as active); details: ME-180 (cervical carcinoma) SIE beta-lactamase reporter, IL-6 stimulated, 5 h; at 7.69 µM (top of the series) unless noted
Summary of the method: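 Normalization used AC90 stimulation (300 pM IL-6) and AC90 inhibition (125 nM pan-JAK inhibitor at 40 pM IL-6). The underlying signal is SIE-driven beta-lactamase in ME-180 cells after 5 h IL-6 exposure with compound.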

[19] = target: Cytochrome P450 2D6 (Homo sapiens) (UniProt P10635); assay: qHTS Assay for Inhibitors and Substrates of Cytochrome P450 2D6 (AID 891); details: recombinant CYP2D6, luciferin-ME EGE luminescence; series mostly up to 57.1 µM; also: potency is read from the fitted curve at half-maximal effect; nearly all actives have a fitted effect of over 60% in size
Chain of Cytochrome P450 2D6 (Homo sapiens) (P10635 whole entry, looked up): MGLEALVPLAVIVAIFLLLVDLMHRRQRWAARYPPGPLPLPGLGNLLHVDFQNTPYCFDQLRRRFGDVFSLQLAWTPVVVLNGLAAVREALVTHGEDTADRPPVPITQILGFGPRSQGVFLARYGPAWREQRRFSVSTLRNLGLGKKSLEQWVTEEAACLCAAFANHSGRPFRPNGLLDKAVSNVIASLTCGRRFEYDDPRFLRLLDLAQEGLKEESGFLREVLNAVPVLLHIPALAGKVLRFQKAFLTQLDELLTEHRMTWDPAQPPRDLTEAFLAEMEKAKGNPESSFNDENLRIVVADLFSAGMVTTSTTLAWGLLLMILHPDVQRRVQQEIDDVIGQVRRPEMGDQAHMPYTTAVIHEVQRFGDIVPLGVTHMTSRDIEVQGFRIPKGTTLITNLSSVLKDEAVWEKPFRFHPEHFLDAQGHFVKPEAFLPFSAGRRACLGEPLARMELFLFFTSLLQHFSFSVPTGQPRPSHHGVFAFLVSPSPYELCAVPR
Summary of the method: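 Luminescent read-out of luciferin formed by 5 nM human CYP2D6 demethylating 30 uM Luciferin-ME EGE (Km level) over 60 min at room temperature after NADPH regeneration addition. Data normalized to full inhibition by 1.43 uM quinidine.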

[20] = measured here: cell count channel max response
[21] = measured here: lipid channel max response

CCNc1ncc2nc(-c3cn(C)c4ccccc34)c(=O)n(Cc3cccc(OC)c3)c2n1
16.9%: max response [12, 21]
15.6%: max response [12, 20]
active: Potency [3] 12.6 µM | Potency [9] 3.98 µM | Potency [11] 1.58 µM
inactive: Potency [1] > 11.4 µM | activity change, negative = inhibition [2] 0.603% | activity change, negative = inhibition [4] 5.19% | Potency [5] > 9.22 µM | Potency [6] > 46 µM | outcome [7] | Potency [8] | Potency [10] | activity change, negative = inhibition [12] 2.75% | Potency [13] | Potency [14] | Potency [15] | Potency [16] | Potency [17]

Cn1c(=O)c(-c2cc(F)cc(F)c2)nc2cnc(N3CCOCC3)nc21
inactive: Potency [1] > 11.4 µM | activity change, negative = inhibition [2] -11% | activity change, negative = inhibition [4] 14.4% | activity, negative = inhibition [18] -1.78% | Potency [5] > 9.22 µM | Potency [6] > 46 µM | outcome [7] | Potency [8] | activation [11] -3.42% | activity change, negative = inhibition [12] 4.75% | Potency [13] | Potency [14] | Potency [15] | Potency [16] | Potency [17]
22.4%: max response [12, 21]
16.8%: max response [12, 20]
active: Potency [3] 5.01 µM

Cc1ccccc1-c1ccc2ncnc(NC3CC3)c2c1
inactive: Potency [1] > 11.4 µM | activity change, negative = inhibition [2] 5.4% | activity change, negative = inhibition [4] 3.53% | Potency [5] > 46 µM | Potency [6] > 46 µM | outcome [7] | Potency [10] | activity change, negative = inhibition [12] -3.61% | Potency [16] | Potency [17]
active: Potency [3] 0.126 µM | Potency [9] 3.16 µM | Potency [19] 7.94 µM | Potency [13] 11.2 µM | Potency [14] 7.08 µM | Potency [15] 12.6 µM
-0.878%: max response [12, 21]
4.35%: max response [12, 20]

O=c1c(-c2ccc(F)cc2)nc2cnc(N3CCNCC3)nc2n1Cc1ccc(F)cc1
inactive: Potency [1] > 11.4 µM | Potency [5] > 9.22 µM | Potency [6] > 46 µM | outcome [7] | Potency [8] | activity change, negative = inhibition [12] 2.38% | Potency [13] | Potency [14] | Potency [15] | Potency [16] | Potency [17]
7.95%: max response [12, 20]
9.79%: max response [12, 21]
active: activity change, negative = inhibition [2] 115% [activator] | Potency [3] 15.8 µM | activity change, negative = inhibition [4] 163% [activator] | Potency [9] 7.94 µM

COCCNc1ncnc2ccc(-c3ccc(C(=O)N(C)C)cc3)cc12
4.77%: max response [12, 20]
3.74%: max response [12, 21]
inactive: Potency [1] > 11.4 µM | activity change, negative = inhibition [2] -7.19% | Potency [3] | activity change, negative = inhibition [4] 11.8% | activity, negative = inhibition [18] 0.699% | Potency [5] > 46 µM | Potency [6] > 46 µM | outcome [7] | Potency [8] | Potency [10] | activity change, negative = inhibition [12] -0.0247% | Potency [13] | Potency [14] | Potency [15] | Potency [17]
